Assay outcomes as filed in PubChem BioAssay.
Rows were chosen to be rich in hits. Some 2.3% of all compounds tested hit in one or more screens of this group.
ADAM17 inh: ADAM17 inhibition, QFRET primary screen; P78536; recombinant ADAM17, EDANS/DABCYL FRET peptide cleavage; inhibition, % at 6.95 µM; hit rate 0.83% among 370,000;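 active means inhibition above the mean of compounds lying between control limits plus 3 SD, set per campaign, cut at about 8.5% in these data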
ADAM10 inh: ADAM10 inhibition, QFRET primary screen; O14672; hit rate 0.62% among 370,000; inhibition, % at 7 µM; recombinant ADAM10, EDANS/DABCYL FRET peptide cleavage, 3 h; AID 720582;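 active means inhibition above a per-campaign cutoff equal to the mean of compounds falling between control-based bounds plus 3 SD, cut at about 20% in these data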
V-ATPase pH: regulators of yeast V-ATPase proton transport. S. cerevisiae, pHLuorin cytosolic pH fluorescence. response, % at 10 µM. hit rate 0.37% among 350,000. AID 504577; in the data active means response mostly above about 7.3%, no sharp cut-off; inactive means mostly below about 5.4%; further: actives read high
proKLK7 act: activators of human kallikrein-7 zymogen. P49862. purified proKLK7, EDANS-DABCYL substrate fluorescence; 100% is mature enzyme control, 0% vehicle. activation, % at 7 µM. hit rate 0.9% among 370,000. AID 652039;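 active means activation above the mean of all tested compounds plus 3 SD, computed per campaign excluding outliers beyond control limits, cut at about 13% in these data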
Target sequence (P49862 whole entry, looked up): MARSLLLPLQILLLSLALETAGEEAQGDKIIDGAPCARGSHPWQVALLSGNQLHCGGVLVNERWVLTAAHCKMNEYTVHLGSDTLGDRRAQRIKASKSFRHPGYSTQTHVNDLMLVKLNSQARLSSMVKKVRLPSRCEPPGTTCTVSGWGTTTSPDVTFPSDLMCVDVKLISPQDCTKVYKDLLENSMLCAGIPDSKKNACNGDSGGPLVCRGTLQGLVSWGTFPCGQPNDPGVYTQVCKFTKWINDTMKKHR
KLK7 act conf: confirmation of human kallikrein-7 zymogen activators; AID 686949; activation, % at 7 µM; shares compounds with proKLK7 act; purified proKLK7, EDANS-DABCYL substrate fluorescence; scaled: vehicle 0, mature enzyme 100; hit rate 68% among 3,200;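 active means activation, as change over the incubation, above the mean of all tested compounds plus 3 SD, cut at about 13% in these data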
EDANS-DABCYL int: counter-screen for kallikrein-7 activators: EDANS-DABCYL optical interference | shares compounds with proKLK7 act | EDANS-DABCYL substrate fluorescence interference, no enzyme, 4 h; solvent 0%, active enzyme control 100% | activation, % at 7 µM | hit rate 80% among 3,200 | AID 686952;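 active means activation above the all-compound mean plus 3 SD, ignoring values outside control-based bounds, cut at about 4.8% in these data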;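 further: value is the 4 h activation minus the activation read at time zero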
K7 EDANS ctr: counter-screen for kallikrein-7 activators: EDANS-DABCYL interference, dose response | hit rate 20% among 250 | shares compounds with proKLK7 act | EC50, µM | EDANS-DABCYL peptide fluorescence interference, no enzyme;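 active means compounds that raise the fluorescence signal in this interference counterscreen, with EC50 at or below 10 µM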;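 further: intact quenched peptide substrate alone read at 355 nm excitation and 520 nm emission; signal is fluorescence gain from T0 to T4 after four hours at room temperature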
A number is an active result; . = inactive; / = no result given.

SMILES | ADAM17 inh | ADAM10 inh | V-ATPase pH | proKLK7 act | KLK7 act conf | EDANS-DABCYL int | others
c1cc(-c2ccc(N3CCOCC3)cc2)n2cnnc2c1 | . | . | / | 67 | 69 | 67
O=C(CSc1nnc(-c2ccc(Cl)cc2)n1-c1ccccc1)Nc1ccc2c(c1)OCCO2 | . | . | / | . | / | /
CNc1cnc(-c2cccc(C(=O)N3CCOCC3)c2)cn1 | . | . | / | 14 | 15 | 20
CS(=O)(=O)Nc1ccc(-c2cnc3cccnn23)cc1 | . | . | / | 76 | 14 | 11 | K7 EDANS ctr=.
O=C(COC(=O)c1cc(Br)ccc1O)NNC(=O)c1ccc(Cl)cc1 | . | . | . | 17.1 | 19.5 | 18.8
COc1ccc(N2CCN(CCC(=O)c3ccc4ccccc4c3)CC2)cc1 | . | . | . | 22 | 15 | 15
O=S1(=O)c2ccc(N3CCCC3)cc2Oc2ccccc2CN1Cc1cn(Cc2ccc(C(F)(F)F)cc2)nn1 | . | . | / | . | / | /
CCn1c(SCC(=O)NN=Cc2c[nH]c3ccccc23)nc2ccccc21 | . | . | / | . | / | /
CCC[C@H]1[C@@H](OC(=O)NCc2cccc(Cl)c2)CC[C@@]23CCCN2C(=O)CCC[C@@H]13 | . | . | / | / | / | /
O=C(N[C@H](C(=O)N1CCC[C@H]1C(=O)NC1CCCC1)C1CCCCC1)c1ccco1 | . | . | / | . | / | /
c1ccc(Nc2c(-c3ccco3)nc3ccccn23)cc1 | . | . | . | 16 | 68 | 72
Cc1cc(-c2ccccc2)c2ccc(NC(=O)C(C)(C)C)nc2n1 | . | . | . | 33.0 | . | .
Cc1ccc(NC(=O)Cn2cnc3c(NCc4ccccc4)ncnc32)cc1C | . | . | . | . | / | /
O=C(Oc1ccc2c3c(c(=O)oc2c1)CCC3)c1ccco1 | . | . | . | 577.5 | 774.1 | 820.1
O=C1c2ccccc2NC(c2cccc(O)c2)N1Cc1ccco1 (stereo unspecified) | . | . | . | 27.3 | 29.4 | 28.5
CCOC(=O)c1cnc2cc3c(cn2c1=O)CCCC3 | . | . | . | 13 | . | 10
COC(=O)c1cc(S(=O)(=O)N2CCN(c3cccc(C(F)(F)F)c3)CC2)cn1C | . | . | / | . | / | /
NC(=O)N/N=C/c1cc(Br)ccc1OC(=O)c1ccccc1 | . | . | . | 16.5 | 14.0 | 12.8
Nc1[nH]c(C(=O)c2ccccc2)c(-c2ccccn2)c1C(=O)c1c[nH]c2ccc(Br)cc12 | . | . | / | / | / | /
C[C@H](CO)N1C[C@H](C)[C@@H](CN(C)C(=O)Nc2cccc(Oc3ccccn3)c2)OCc2cn(nn2)CCCC1=O | . | . | / | . | / | /
O=C(COC(=O)c1cc2ccccc2cc1O)Nc1ccccc1F | . | . | . | 14 | 15 | 13
COc1ccccc1NC(=O)NNC(=O)C(C)Oc1ccc2ccccc2c1 (stereo unspecified) | . | . | . | . | / | /
Cc1oc2c(c(C)cc3oc(=O)c(CC(=O)N[C@H](C(=O)O)C(C)C)c(C)c32)c1C | . | . | . | 15 | . | 13
C[C@@H]1CN(c2ccc(N3CCN(C(=O)OC(C)(C)C)C[C@@H]3C)cc2C#N)CCN1Cc1ccccc1 | . | . | / | . | / | /
Cc1nn(-c2ccccn2)c2nc(-c3cccs3)cc(C(=O)N3CCOCC3)c12 | . | . | . | 23.4 | 31.6 | 26.0 | K7 EDANS ctr=.
SMILES | ADAM17 inh | ADAM10 inh | V-ATPase pH | proKLK7 act | KLK7 act conf | EDANS-DABCYL int | others
Cc1cccc(Cn2cc(COC(=O)N(C)Cc3ccccc3)nn2)c1 | . | . | / | . | / | /
COc1cc(C2Nc3ccccc3C(=O)N2c2ccccc2OC)ccc1O (stereo unspecified) | . | . | . | 13 | 15 | 17
CNC(=S)NNC(=O)c1cccn(Cc2cccc(Cl)c2)c1=O | . | . | . | 15 | 30 | 34
CN(c1ccccc1)S(=O)(=O)c1cccc(NC(=O)C2=NN(c3ccccc3)C(=O)CC2)c1 | . | . | . | 53 | . | 8.6
CSc1nc(N)nc(SCC(=O)CC(=O)OC(C)C)c1C#N | . | . | . | . | / | /
CCOC(=O)c1nn(-c2ccccc2)c(C#N)c1N | . | . | . | 25 | 18 | 25
CC(C)OP(=O)(O)C(C)NC(=O)OCc1ccccc1 (stereo unspecified) | . | . | / | . | / | /
CCOC(=O)CCCNC(=O)OC1CC2CC1[C@H]1CCCCN1[C@H]2Cc1ccccc1 (stereo partly specified) | . | . | / | . | / | /
CCc1ccc(/C(C)=N/NC(=O)CNC(=O)/C=C/c2ccccc2OC)cc1 | . | . | . | . | / | /
Cc1csc(=Nc2c(C)n(C)n(-c3ccccc3)c2=O)n1-c1ccccc1 | . | . | . | . | / | /
CC(C)[C@@H]1CC[C@@H](C)C[C@H]1OC[B-](F)(F)F | . | . | / | . | / | /
Cc1ccc2[nH]c3c(=O)n(CCN4CCNCC4)cnc3c2c1 | . | . | . | . | / | /
CCOC(=O)[C@@]12CCCC=C1N(CCc1ccc(Cl)cc1)C(=O)[C@H]2CC(=O)NCc1cccs1 | . | . | / | . | / | /
Clc1ccc(-c2nnc(SCc3cccc4ccccc34)n2Cc2ccco2)cc1 | . | . | / | . | / | /
Cc1cc(C)c(N=C2SCC(=O)N2Cc2ccco2)c(C)c1 | . | . | . | . | / | /
CC(C)(C)OC(=O)[C@H](Cc1ccccc1)NC(=O)c1nc[nH]c1C(=O)N[C@@H](Cc1ccccc1)C(=O)OC(C)(C)C | . | . | . | . | / | /
O=c1cc(C(F)(F)F)c2sc(N3CCCCC3)nc2[nH]1 | . | . | . | 37.9 | . | 10.5
CCc1cc2c(CN3CCN(Cc4ccccc4)CC3)cc(=O)oc2cc1O | . | . | . | 62 | 21 | . | K7 EDANS ctr=.
COCCN1CCCc2nc(-c3ccc(Br)cc3)ccc21 | . | . | / | . | / | /
COc1ccc(CNC(=O)COc2cc3c(c4oc(=O)cc(C)c24)CCC(C)(C)O3)cc1 | . | . | . | . | / | /
CCNC(=O)N1CCC(c2nc3ccccc3s2)CC1 | . | . | . | . | / | /
O=c1[nH]c(N2CCOCC2)cc2ccccc12 | . | . | . | 34 | 20 | . | K7 EDANS ctr=.
C=CCn1c(Cc2cccs2)nnc1SCC(=O)Nc1ccc(C)cc1 | . | . | / | . | / | /
O=C(Nc1ccc2c(c1)OCO2)c1cc(-c2ccc(O)cc2)on1 | . | . | . | 19.6 | 21.1 | 14.5 | K7 EDANS ctr=.
O=C(COC(=O)c1cc(Cl)ccc1O)Nc1cc(C(F)(F)F)ccc1N1CCOCC1 | . | . | . | 15.9 | 22.7 | 21.8
C#CCNC(=O)C[C@H]1C[C@@]2(C(=O)OC)C(=C[C@H](C(C)C)O[C@@H]2C2CC2)N(Cc2ccccc2)C1=O | . | . | / | . | / | /
